Experimental data as given in PubChem BioAssay.
Entries with a potency or affinity are not part of this list. Calls of active or inactive are those of the source.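 The calls were made as follows: active = fitted dose curve reaches 40% lysis signal rise at or below the highest valid concentration tested for that sample; inconclusive = flat fit between 30% and 70%, or poor curve fit; inactive = signal falls, stays flat within 30%, or no crossing.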

Assay: C. neoformans lysis by adenylate kinase leakage – AK release luminescence, cherry-picks, dose response (AID 687000);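 also: luminescent detection of adenylate kinase leaking from lysed yeast; 0% = median neutral control signal and 100% = double that signal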
Details: 4 h, 100% = twice the neutral-control signal; series mostly up to 15 µM; lysis activity: at the top concentration

Row | Compound | lysis activity
1 | C[C@@H]1CCCCO[C@@H](CN(C)Cc2ccncc2)[C@@H](C)CN([C@H](C)CO)C(=O)c2cc(NC(=O)c3ccncc3)ccc2O1 | -3.16% (inactive)
2 | CC(=O)N1CCN(c2ccc(NC(=S)NC(=O)c3ccc(C)c([N+](=O)[O-])c3)cc2)CC1 | -16.7% (inactive)
3 | C[C@H](O)C#Cc1ccc([C@H]2[C@H](CO)N3CCCCN(CC4CCOCC4)C[C@@H]23)cc1 | -5.56% (inactive)
4 | C[C@@H]1CN([C@@H](C)CO)C(=O)c2cc(NS(=O)(=O)c3ccc(F)cc3)ccc2O[C@@H](C)CCCCO[C@@H]1CN(C)Cc1ccc2c(c1)OCO2 | -6.97% (inactive)
5 | C[C@H](CO)N1C[C@H](C)[C@@H](CN(C)C(=O)Nc2cccc3ccccc23)Oc2c(cccc2N(C)C)C1=O | -12.4% (inactive)
6 | CO[C@H]1CN(C)C(=O)c2cc(NC(=O)c3ccccc3F)ccc2OC[C@H](C)N(CC2CCOCC2)C[C@H]1C | 8.87% (inactive)
7 | CCCC#Cc1ccc2c(c1)O[C@@H](CN(C)C)[C@@H](C)CN([C@@H](C)CO)S2(=O)=O | 3.09% (inactive)
8 | CC(C)NC(=O)Nc1ccc2c(c1)CC(=O)N([C@H](C)CO)C[C@@H](C)[C@H](CN(C)Cc1ccc3c(c1)OCO3)O2 | -10% (inactive)
9 | Cc1ccc(S(=O)(=O)N2C[C@@H](O)COC[C@H]3O[C@H](CC(=O)NCc4ccc5c(c4)OCO5)CC[C@@H]32)cc1 | -8.78% (inactive)
10 | C[C@H]1CCCCO[C@H](CN(C)S(=O)(=O)c2ccc(Cl)cc2)[C@@H](C)CN([C@@H](C)CO)C(=O)c2cc(NS(=O)(=O)c3cccs3)ccc2O1 | -11.3% (inactive)
11 | Cc1cccc(C)c1NC(=O)CN1CCN(C(=O)CNC(=O)c2ccc(N3CCCC3=O)cc2)CC1 | 11.3% (inactive)
12 | C[C@H](CO)N1C[C@H](C)[C@@H](CN(C)Cc2ccncc2)OCCCC[C@H](C)Oc2ccc(NC(=O)NC3CCCCC3)cc2C1=O | 5.31% (inactive)
13 | CCNC(=O)COc1cccc(C(=O)NCc2ccccc2)c1 | -0.747% (inactive)
14 | O=C(CSc1ncnc2c1cnn2-c1ccccc1)NC1CCS(=O)(=O)C1 (configuration not stated) | 2.45% (inactive)
15 | C[C@H]1CN([C@@H](C)CO)C(=O)Cc2cc(NC(=O)Nc3ccccc3)ccc2O[C@H]1CN(C)C(=O)Nc1ccc2c(c1)OCO2 | 1.84% (inactive)
16 | CC(C)NC(=O)NCC[C@@H]1CC[C@@H](NC(=O)CN(C)C)[C@@H](CO)O1 | 3.26% (inactive)
17 | CCC(C)(C(=O)NC1CCCC1)N(C(C)=O)c1ccc(C)cc1 (configuration not stated) | 26.2% (inactive)
18 | CC1(C(=O)Nc2ccc3ccccc3c2)CCC(=O)N1C1CC1 (configuration not stated) | -17.6% (inactive)
19 | Cc1noc(C)c1S(=O)(=O)Nc1ccc2c(c1)C(=O)N([C@H](C)CO)C[C@H](C)[C@H](CN(C)Cc1ccncc1)O2 | 1.04% (inactive)
20 | Cc1noc(C)c1NC(=O)Nc1cccc2c1O[C@@H](CN(C)S(=O)(=O)c1cn(C)cn1)[C@@H](C)CN([C@@H](C)CO)C2=O | 1.65% [at 16 µM] (inactive)
21 | CO[C@@H]1CN(C)C(=O)c2cc(NC(=O)C3CC3)ccc2OC[C@H](C)N(C(=O)c2ccncc2)C[C@H]1C | -6.21% (inactive)
22 | CC(C)c1ccc(S(=O)(=O)N2CCN(CC(=O)Nc3ccc4c(c3)OCO4)CC2)cc1 | -17.1% (inactive)
23 | COc1ccc(S(=O)(=O)N[C@@H]2C=C[C@@H](CC(=O)N3CCC(Cc4ccccc4)CC3)O[C@H]2CO)cc1 | 7.38% (inactive)
24 | COc1cccc(S(=O)(=O)N2C[C@@H](O)COC[C@@H]3O[C@H](CC(=O)N4CCN(C)CC4)CC[C@H]32)c1 | 2.5% (inactive)
25 | CO[C@@H]1CN(C)C(=O)c2ccc(NC(=O)Nc3ccccc3)cc2OC[C@H](C)N(C(C)=O)C[C@H]1C | -12.9% (inactive)
26 | CC(=O)NC[C@@H]1[C@@H](c2ccc(C3=CCCC3)cc2)[C@@H](CO)N1C(=O)NC(C)C | 13.3% (inactive)
27 | O=C(NC1CCCCC1)N[C@@H]1CC[C@@H](CCNS(=O)(=O)c2ccc(Cl)cc2)O[C@H]1CO | 1.77% (inactive)
